Reference: the supplement of paper PMC6555819

Test system: VDR:RXRa (NR concentration 270 nM, RXRa partner concentration 90 nM)
Assay: PBM binding z-score (relative to random genomic background probes); higher = stronger binding; sequences stand for … in GC…GCGATTGACAGCGTAGAATGAAGG
Protocol: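 Protein-binding microarray (Agilent 4x180K custom design, double-stranded 60-nt probes: 5' GC cap, 34-nt variable region, 24-nt constant primer region; full probe sequence given). Purified or IVT nuclear receptor:RXRα heterodimers (3:1 NR:RXRα, mostly 270:90 nM) or homodimers were incubated for 1 h in PBS with 2% milk and no ligand, then detected with Alexa488 antibodies. Fluorescence from o1-orientation probes (~5 replicates averaged) was converted to z-scores against 500 random hg19 background probes. Variable regions are seed direct-repeat (DR0–DR5) sites, all their single-nucleotide variants and half-site ablations.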

First: GCAGACAGGTGAGACGCAGGTAACTCAGGGTGGC
Second: TCTGCTAGGTCAGTAGGTCAGCTAACGAGCTGCC
The PBM binding z-score of the first is lower: -0.432 for the first, 0.994 for the second.

First: GATACAAGGTCAAGGCCAGAGTACGCGTATTGAT
Second: TCTGCTAGGTCAACGATGATCAGCTAATCTGCTA
The PBM binding z-score of the first is higher: 4.39 for the first, 1.17 for the second.

First: CGAACTCGGTCAAGGACAGTGAATCTCCGCACGC
Second: TCTTGTAGATCAAAAGGAGGTTAAGAAAGATCGA
The PBM binding z-score of the first is lower: 0.0619 for the first, 0.807 for the second.

Going from CAAACTAGGTCACGAAAGGTCAATGTCGAATGAC to TCAGACAGGTGAAGGTACCTCAGGTACGCAGTCG, the PBM binding z-score falls from 6.57 to 0.202.

Going from TAGCCTAGGTCACTGGGCCAGTATAGTACGCATC to GCACCAAGGTGAATAGGTCGTTGATGAGTAGGCG, the PBM binding z-score falls from 1.45 to 0.503.

First: ACTATTAGTCGACTTAGGGCAACCGATACGACGC
Second: CCTACTGGGCCATTCATAGGTCATTGATCATATG
The PBM binding z-score of the first is lower: -0.299 for the first, 1.24 for the second.

Going from ATAGACAGGTGAGTGAAGGTAACTCAGCTGGACG to CAAATTAGGTCAAGGTCAAAGTCGGTTTGTGCCA, the PBM binding z-score rises from 0.0461 to 5.33.

Going from ACTATTAGTTGAGACAAGGGCAACCGATAGGTTG to CGAACTAGGTCAAGGACAGGGAATCTCCGCACGC, the PBM binding z-score rises from 0.191 to 1.09.

Compared with GCTAGTTGGTCAGTAAAAGGTCACACACCGGTCG, AGTGAAAGTTCATCTAGGTAACGTAAGATATGCT is higher in PBM binding z-score: 3.89 for the first, 4.97 for the second.

Compared with CCGACTTGGGCAGAAAGGTTACCATACCATCCGG, ATCTCTAGGTAAAGATAGTTCTGTGAATGCAAAT is higher in PBM binding z-score: 0.0426 for the first, 0.285 for the second.

Going from CCTAGCAGGCCAATCTGGGTTACTCAAGGCTTGA to AATACAGGGTCACAAGGCCAGAGTAGGTACGAAT, the PBM binding z-score rises from -0.43 to 4.82.

Compared with ACTCGGAAGACAAAGGTCAGAGCTACGCCAGTGA, ATATGAAGGTTACATCCGGGTCATTCAGGCTATG is higher in PBM binding z-score: 2.63 for the first, 4.85 for the second.

Going from ATCGAAAGATCGACGAGGTGAGTATACACCGTTT to AGAACGAGGGCACGCTGCGTTGATAGCAGAGTAG, the PBM binding z-score rises from 0.0445 to 0.741.

Going from CGAACTAGGTCGGAACAGGACAGTGAAGGATGAT to TATACAGGGTCATAGGCCAGAGTACGAATGTCGA, the PBM binding z-score rises from -0.292 to 4.62.

First: ACTATTAGTTGACTTGGGGCAACCGATACGACGC
Second: TCGAGTAGGTTAGGGGCATTCAAAATGGCGTCGA
The PBM binding z-score of the first is lower: 0.274 for the first, 0.856 for the second.

First: GCTCCTAGGTCAACTGATGGTCAGCTAAAGCTCG
Second: CCTAGCAGGCCAATTTGGGTCACTCAAGGCTTGA
The PBM binding z-score of the first is higher: 2.29 for the first, 0.482 for the second.

First: AGCATGAGGTTATACGTAGATCAGGGAAGAAAGT
Second: TCTCGGAGGACACGAAGGTCAGAGGTTTCCAGAG
The PBM binding z-score of the first is lower: 1.44 for the first, 2.59 for the second.

Going from TAGCCTAGGTCAGGTCGGGCCAGTATACGCTATA to ATCTCTAGGTAACAAGTTTAGTGAAAGAGAGGAC, the PBM binding z-score falls from 1.03 to 0.823.

Compared with GCTGCTAGGTCAACTGATGGTCAGCAAAAGCTCG, TGTCAAAGTTCAAAAGTAACGTAAGTATCCACAC is higher in PBM binding z-score: 1.69 for the first, 3.97 for the second.

Going from CCTAGTTGGTCAAGAGGTCACACACCGGATATGA to ACTAGCAGGCCAAGTTTCGGTCACTCAAACAAAG, the PBM binding z-score falls from 4.64 to -0.204.
